Targets with a hit are over-represented here; the source holds about 7,900 in all. About 0.6% of all pairs of compound and target were hits.
What was measured:
Assay in all cases: log2 fold change, soluble protein after heating vs DMSO (PISA); higher = thermal stabilisation; K562 cells, 10 uM, 30 min; active = over 0.2 and 3.5 SD of the protein, either way, in both replicates (recomputed)
[1] = compound: CC[C@@H]1C(=O)N(C)c2cnc(Nc3ccc(C(=O)NC4CCN(C)CC4)cc3OC)nc2N1C1CCCC1
Procedure, shortened: (§1)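 Aliquots of K562 cells (2×10^6 cells/mL) treated with 10 μM compound for 30 min were heated for 3 min over 48°C-58°C. After pooling and extraction in PBS with 0.5% NP-40 at 4°C, soluble protein from a 21,000xg, 90 min spin was quantified by TMTpro 16plex LC-MS/MS with channel sums equalised. Thermal stability is expressed against control samples, from duplicates, as a log2 fold change.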

[2] = compound: CC[C@@H]1C(=O)N(C)c2cnc(Nc3ccc(C(=O)N[C@H]4CC[C@H](N5CCN(CC6CC6)CC5)CC4)cc3OC)nc2N1C(C)C [volasertib]
Procedure, shortened: as §1

[3] = compound: CC[C@H](C)N1C=C(C2=C(C=C(C=C21)C3=CN=C(C=C3)N4CCNCC4)C(=O)NCC5=C(C=C(NC5=O)C)C)C
Procedure, shortened: as §1

[4] = compound: CC[C@H](C)[C@@H](C(=O)N[C@@H]([C@@H](C)O)C(=O)N[C@@H](CC(C)C)C(=O)[C@]1(CO1)C)NC(=O)[C@H]([C@@H](C)CC)N(C)C(=O)C [epoxomicin]
Procedure, shortened: as §1

[5] = compound: CCn1c(C(=O)N(C2CC2)C2CC2)cc2c3c(ncn3C)c(Nc3cc(C)n(C)n3)nc21
Procedure, shortened: as §1

[6] = compound: CCn1cc(-c2ccnc3[nH]c(-c4cccc(CN(C)C)c4)cc23)c(-c2ccc(NC(=O)N(C)C)cc2)n1
Procedure, shortened: as §1

[7] = compound: CN(C)CC(=O)Nc1ccc2[nH]c(=O)c3ccccc3c2c1
Procedure, shortened: as §1

[8] = compound: CN(CCOC1=CC=C(C=C1)C[C@H]2C(=O)NC(=O)S2)C3=CC=CC=N3 (racemic) [rosiglitazone]
Procedure, shortened: as §1

[9] = compound: CN1C2=C(C3=C1C(=O)N(N=C3)CC4=CC(=CC=C4)N)SC(=C2)S(=O)C
Procedure, shortened: as §1

[10] = compound: CN1CCC(CNc2ccc3ncc(-c4cccc(OC(F)(F)F)c4)n3n2)CC1
Procedure, shortened: as §1

Measured: log2 fold change

SRP72 (UniProt O76094)
Sequence of UniProt O76094 (O76094 whole entry, looked up): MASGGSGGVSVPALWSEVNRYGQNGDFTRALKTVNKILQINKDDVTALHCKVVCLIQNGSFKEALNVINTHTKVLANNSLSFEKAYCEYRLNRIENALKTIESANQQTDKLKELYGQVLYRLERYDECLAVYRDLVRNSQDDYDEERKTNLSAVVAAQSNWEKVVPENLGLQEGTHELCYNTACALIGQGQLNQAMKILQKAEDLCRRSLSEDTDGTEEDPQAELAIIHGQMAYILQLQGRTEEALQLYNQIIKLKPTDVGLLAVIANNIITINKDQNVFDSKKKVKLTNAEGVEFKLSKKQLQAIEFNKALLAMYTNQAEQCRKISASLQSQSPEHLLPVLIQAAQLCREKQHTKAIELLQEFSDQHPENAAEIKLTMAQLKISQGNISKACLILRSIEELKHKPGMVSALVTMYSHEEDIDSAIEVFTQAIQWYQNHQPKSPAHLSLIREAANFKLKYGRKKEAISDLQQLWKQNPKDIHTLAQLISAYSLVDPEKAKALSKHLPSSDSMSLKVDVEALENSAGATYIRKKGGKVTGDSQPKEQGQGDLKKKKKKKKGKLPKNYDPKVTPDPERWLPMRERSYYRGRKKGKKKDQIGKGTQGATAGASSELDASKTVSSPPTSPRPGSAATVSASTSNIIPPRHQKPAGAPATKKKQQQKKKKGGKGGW
inactive: [1] -0.093 | [2] -0.518 | [3] 0.119 | [4] 0.001 | [5] -0.104 | [6] -0.034 | [7] 0.03 | [8] 0.047 | [9] 0.119 | [10] -0.168

SNX2 (UniProt O60749)
inactive: [1] -0.129 | [2] -0.053 | [3] 0.093 | [4] 0.026 | [5] -0.102 | [6] -0.08 | [7] 0.005 | [8] 0.054 | [9] -0.003
active: [10] -0.332

TFAM (UniProt Q00059)
Sequence of UniProt Q00059 (Q00059 whole entry, looked up): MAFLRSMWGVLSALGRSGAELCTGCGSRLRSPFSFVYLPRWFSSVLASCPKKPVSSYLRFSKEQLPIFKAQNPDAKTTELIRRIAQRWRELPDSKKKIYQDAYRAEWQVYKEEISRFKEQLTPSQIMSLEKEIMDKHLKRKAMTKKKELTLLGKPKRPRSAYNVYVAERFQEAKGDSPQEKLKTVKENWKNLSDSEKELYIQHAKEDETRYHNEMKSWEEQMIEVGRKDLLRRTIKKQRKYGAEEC
inactive: [1] 0.058 | [2] 0.059 | [3] 0.007 | [4] -0.053 | [5] 0.035 | [6] 0.062 | [7] -0.074 | [8] -0.017 | [9] 0.098 | [10] 0.049

TFRC (UniProt P02786)
active: [1] -0.589 | [2] -0.417 | [10] -0.289
inactive: [3] -0.035 | [4] -0.009 | [5] 0.051 | [6] -0.005 | [7] 0.004 | [8] -0.007 | [9] -0.033

SLC25A39 (UniProt Q9BZJ4)
Sequence of UniProt Q9BZJ4 (Q9BZJ4 whole entry, looked up): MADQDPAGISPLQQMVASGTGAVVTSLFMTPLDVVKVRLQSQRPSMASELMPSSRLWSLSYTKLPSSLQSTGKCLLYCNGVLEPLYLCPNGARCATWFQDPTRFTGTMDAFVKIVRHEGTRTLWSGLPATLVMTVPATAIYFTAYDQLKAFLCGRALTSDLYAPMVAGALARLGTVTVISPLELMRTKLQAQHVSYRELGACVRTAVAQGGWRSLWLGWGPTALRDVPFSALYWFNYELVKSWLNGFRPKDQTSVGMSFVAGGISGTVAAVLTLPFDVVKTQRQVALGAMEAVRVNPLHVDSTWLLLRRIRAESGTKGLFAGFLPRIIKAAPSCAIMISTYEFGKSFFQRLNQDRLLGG
active: [10] -0.82
inactive: [1] 0.029 | [2] -0.06 | [3] 0.087 | [4] 0.081 | [5] 0.096 | [6] -0.12 | [7] 0.06 | [8] -0.03 | [9] 0.012

TK1 (UniProt P04183)
inactive: [1] 0.039 | [2] 0.062 | [3] -0.039 | [4] 0.084 | [5] -0.015 | [6] 0.001 | [7] -0.009 | [8] 0 | [9] -0.075 | [10] -0.046

TMBIM1 (UniProt Q969X1)
Sequence of UniProt Q969X1 (Q969X1 whole entry, looked up): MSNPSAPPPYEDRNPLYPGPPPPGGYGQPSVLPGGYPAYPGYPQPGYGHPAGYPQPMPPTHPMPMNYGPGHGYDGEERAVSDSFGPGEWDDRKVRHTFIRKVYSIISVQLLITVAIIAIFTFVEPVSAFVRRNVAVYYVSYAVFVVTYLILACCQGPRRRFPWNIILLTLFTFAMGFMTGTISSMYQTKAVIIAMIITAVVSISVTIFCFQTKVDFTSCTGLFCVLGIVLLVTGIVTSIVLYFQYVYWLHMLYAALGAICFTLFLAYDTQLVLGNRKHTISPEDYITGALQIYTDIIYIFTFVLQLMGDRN
inactive: [1] 0.086 | [2] 0.002 | [3] -0.014 | [4] -0.033 | [5] 0.034 | [6] 0.044 | [7] 0.029 | [8] -0.013 | [9] -0.035 | [10] -0.03

SNRNP27 (UniProt Q8WVK2)
Sequence of UniProt Q8WVK2 (Q8WVK2 whole entry, looked up): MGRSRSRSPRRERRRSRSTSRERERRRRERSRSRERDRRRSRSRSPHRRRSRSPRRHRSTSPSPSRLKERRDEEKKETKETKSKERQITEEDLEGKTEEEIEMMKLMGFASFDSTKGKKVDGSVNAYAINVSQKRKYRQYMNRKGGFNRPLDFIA
inactive: [1] 0.029 | [2] 0.014 | [3] -0.08 | [4] 0.01 | [5] 0.051 | [6] 0.038 | [7] 0.005 | [8] -0.027 | [9] 0.051 | [10] -0.032

TBC1D10B (UniProt Q4KMP7)
Sequence of UniProt Q4KMP7 (Q4KMP7 whole entry, looked up): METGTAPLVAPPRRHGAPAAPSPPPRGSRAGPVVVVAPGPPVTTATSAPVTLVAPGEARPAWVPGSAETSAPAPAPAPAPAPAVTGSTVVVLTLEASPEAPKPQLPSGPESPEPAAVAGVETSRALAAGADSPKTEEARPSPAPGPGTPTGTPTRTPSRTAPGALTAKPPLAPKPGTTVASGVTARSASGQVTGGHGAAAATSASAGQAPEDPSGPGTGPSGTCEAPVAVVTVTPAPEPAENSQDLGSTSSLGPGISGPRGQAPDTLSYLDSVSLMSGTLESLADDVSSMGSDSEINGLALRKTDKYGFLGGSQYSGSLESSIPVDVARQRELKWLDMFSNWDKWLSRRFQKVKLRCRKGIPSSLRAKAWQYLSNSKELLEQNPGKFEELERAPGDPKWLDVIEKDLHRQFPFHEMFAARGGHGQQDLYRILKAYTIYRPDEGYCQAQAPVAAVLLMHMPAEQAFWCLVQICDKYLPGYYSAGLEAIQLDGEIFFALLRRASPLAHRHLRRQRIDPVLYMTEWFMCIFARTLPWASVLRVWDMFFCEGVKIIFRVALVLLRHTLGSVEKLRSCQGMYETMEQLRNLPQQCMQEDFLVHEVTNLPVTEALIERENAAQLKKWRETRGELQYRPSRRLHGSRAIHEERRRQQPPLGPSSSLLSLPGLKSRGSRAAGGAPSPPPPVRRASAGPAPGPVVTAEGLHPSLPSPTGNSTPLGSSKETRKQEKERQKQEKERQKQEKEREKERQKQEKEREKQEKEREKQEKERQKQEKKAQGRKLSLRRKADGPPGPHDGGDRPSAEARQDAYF
inactive: [1] -0.108 | [2] -0.114 | [3] 0.025 | [4] 0.019 | [5] 0.022 | [6] 0.004 | [7] -0.005 | [8] 0.015 | [9] -0.053 | [10] -0.185

TECR (UniProt Q9NZ01)
active: [2] -0.24 | [10] -0.347
inactive: [1] -0.116 | [3] 0.015 | [4] 0.026 | [5] 0.021 | [6] -0.085 | [7] 0.042 | [8] 0.043 | [9] -0.063

SLIRP (UniProt Q9GZT3)
inactive: [1] 0.05 | [2] 0.343 | [3] -0.093 | [4] 0.302 | [5] 0.015 | [6] 0.02 | [7] 0.08 | [8] 0.058 | [9] 0.092 | [10] 0.06

TAOK3 (UniProt Q9H2K8)
Sequence of UniProt Q9H2K8 (Q9H2K8 whole entry, looked up): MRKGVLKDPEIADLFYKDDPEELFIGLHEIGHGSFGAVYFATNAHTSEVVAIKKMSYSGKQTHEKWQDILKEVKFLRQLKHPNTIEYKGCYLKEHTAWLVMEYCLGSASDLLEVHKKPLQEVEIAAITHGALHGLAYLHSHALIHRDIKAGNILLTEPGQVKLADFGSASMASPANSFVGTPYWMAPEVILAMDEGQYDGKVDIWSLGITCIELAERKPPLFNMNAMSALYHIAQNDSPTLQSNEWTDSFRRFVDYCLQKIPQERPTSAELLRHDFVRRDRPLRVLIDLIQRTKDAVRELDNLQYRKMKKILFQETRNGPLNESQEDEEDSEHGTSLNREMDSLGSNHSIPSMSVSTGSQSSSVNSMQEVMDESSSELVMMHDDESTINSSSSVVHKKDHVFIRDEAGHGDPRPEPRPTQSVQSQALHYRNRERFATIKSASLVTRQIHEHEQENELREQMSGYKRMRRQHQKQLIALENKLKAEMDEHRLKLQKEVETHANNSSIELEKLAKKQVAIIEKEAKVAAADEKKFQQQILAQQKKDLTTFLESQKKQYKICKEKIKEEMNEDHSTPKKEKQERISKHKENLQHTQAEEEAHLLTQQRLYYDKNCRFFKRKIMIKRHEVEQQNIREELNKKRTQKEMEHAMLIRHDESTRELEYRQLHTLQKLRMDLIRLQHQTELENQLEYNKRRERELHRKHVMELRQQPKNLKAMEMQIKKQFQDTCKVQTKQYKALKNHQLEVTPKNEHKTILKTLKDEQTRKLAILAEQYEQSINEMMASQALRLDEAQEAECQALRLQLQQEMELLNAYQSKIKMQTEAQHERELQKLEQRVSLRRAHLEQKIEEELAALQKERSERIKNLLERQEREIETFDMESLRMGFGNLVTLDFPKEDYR
inactive: [1] -0.005 | [2] -0.083 | [3] 0.058 | [4] 0.007 | [5] 0.007 | [6] -0.019 | [7] 0.059 | [8] 0.001 | [9] -0.067 | [10] -0.059

TBC1D23 (UniProt Q9NUY8)
Sequence of UniProt Q9NUY8 (Q9NUY8 whole entry, looked up): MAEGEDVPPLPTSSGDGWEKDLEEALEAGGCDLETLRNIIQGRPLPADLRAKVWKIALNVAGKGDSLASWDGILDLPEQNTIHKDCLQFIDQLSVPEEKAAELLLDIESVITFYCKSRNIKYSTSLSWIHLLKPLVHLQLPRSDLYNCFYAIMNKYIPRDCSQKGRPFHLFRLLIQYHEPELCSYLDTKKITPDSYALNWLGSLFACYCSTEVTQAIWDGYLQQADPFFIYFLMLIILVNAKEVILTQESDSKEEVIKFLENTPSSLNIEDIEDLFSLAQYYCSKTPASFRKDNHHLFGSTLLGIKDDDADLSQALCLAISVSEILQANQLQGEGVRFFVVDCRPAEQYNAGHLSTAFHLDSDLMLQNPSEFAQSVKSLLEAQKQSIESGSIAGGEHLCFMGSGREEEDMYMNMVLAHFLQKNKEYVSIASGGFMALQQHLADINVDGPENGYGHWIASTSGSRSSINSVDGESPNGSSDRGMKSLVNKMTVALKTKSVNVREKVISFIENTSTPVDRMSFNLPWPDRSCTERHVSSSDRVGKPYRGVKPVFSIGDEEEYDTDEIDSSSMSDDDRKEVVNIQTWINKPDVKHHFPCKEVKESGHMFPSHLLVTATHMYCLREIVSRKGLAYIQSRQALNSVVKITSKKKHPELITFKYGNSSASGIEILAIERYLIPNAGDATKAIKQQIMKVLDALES
inactive: [1] -0.228 | [2] -0.261 | [3] 0.008 | [4] 0.049 | [5] -0.05 | [6] -0.069 | [7] 0.025 | [8] 0.042 | [9] 0.043
active: [10] -0.651

TIAL1 isoform 2 (UniProt Q01085)
Sequence of UniProt Q01085 (Q01085 whole entry, looked up): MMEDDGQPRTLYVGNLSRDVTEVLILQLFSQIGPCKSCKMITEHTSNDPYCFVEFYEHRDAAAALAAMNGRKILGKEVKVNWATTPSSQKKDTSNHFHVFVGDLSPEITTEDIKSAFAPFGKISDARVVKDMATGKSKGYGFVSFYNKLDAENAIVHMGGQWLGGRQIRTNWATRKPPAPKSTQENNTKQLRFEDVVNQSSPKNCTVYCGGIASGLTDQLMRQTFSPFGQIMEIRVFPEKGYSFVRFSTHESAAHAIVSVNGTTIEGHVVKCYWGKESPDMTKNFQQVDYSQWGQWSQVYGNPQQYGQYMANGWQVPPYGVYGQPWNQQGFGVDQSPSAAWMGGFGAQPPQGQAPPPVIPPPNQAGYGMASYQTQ
inactive: [1] 0.042 | [2] -0.042 | [3] 0.006 | [4] 0.001 | [5] 0.01 | [6] 0.026 | [7] -0.056 | [8] -0.019 | [9] -0.063 | [10] -0.03

TFB2M (UniProt Q9H5Q4)
Sequence of UniProt Q9H5Q4 (Q9H5Q4 whole entry, looked up): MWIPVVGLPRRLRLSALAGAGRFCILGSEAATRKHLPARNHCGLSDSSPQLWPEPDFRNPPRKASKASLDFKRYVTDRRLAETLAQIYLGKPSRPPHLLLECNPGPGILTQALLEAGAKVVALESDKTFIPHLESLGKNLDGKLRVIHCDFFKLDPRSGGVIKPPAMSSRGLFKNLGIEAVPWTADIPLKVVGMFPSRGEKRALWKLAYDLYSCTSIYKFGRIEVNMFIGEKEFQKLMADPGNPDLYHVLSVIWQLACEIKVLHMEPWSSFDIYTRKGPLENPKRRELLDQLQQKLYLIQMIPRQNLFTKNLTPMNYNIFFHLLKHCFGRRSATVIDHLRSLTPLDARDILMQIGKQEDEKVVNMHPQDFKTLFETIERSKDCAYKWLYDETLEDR
inactive: [1] -0.096 | [3] 0.049 | [4] 0.071 | [5] 0 | [6] -0.002 | [7] 0.031 | [8] 0.042 | [9] -0.049 | [10] -0.179
active: [2] -0.326

Source: the supplement of paper PMC10849652
